HEK293 cAMP ctrl: parental HEK293 cAMP activation (counter-screen); parental HEK293 CNG cAMP sensor, membrane potential fluorescence; Potency, µM (titrated, usually from 57.1 µM), actives largely listed as activators; 2.5% of 73,000 active; AID 938; also: nearly all actives have a fitted effect of over 55% in size
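Parental HEK 293 cells stably expressing a modified CNG channel (no TSHR) report cAMP rise as membrane depolarization. Membrane potential dye with 100 uM RO 20-1724 was loaded for 60 min at room temperature, then compound added for 30 min; fluorescence read at 590 nm.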
BRCT inh green: blocks human BRCA1 BRCT binding to phosphopeptide, green readout; P38398; BRCA1 BRCT-phosphopeptide binding, green fluorescence polarization; Potency, µM (doses to about 76.9 µM), most hits filed as inhibitors; 0.05% of 75,000 active; AID 875
Target sequence (P38398 whole entry, looked up): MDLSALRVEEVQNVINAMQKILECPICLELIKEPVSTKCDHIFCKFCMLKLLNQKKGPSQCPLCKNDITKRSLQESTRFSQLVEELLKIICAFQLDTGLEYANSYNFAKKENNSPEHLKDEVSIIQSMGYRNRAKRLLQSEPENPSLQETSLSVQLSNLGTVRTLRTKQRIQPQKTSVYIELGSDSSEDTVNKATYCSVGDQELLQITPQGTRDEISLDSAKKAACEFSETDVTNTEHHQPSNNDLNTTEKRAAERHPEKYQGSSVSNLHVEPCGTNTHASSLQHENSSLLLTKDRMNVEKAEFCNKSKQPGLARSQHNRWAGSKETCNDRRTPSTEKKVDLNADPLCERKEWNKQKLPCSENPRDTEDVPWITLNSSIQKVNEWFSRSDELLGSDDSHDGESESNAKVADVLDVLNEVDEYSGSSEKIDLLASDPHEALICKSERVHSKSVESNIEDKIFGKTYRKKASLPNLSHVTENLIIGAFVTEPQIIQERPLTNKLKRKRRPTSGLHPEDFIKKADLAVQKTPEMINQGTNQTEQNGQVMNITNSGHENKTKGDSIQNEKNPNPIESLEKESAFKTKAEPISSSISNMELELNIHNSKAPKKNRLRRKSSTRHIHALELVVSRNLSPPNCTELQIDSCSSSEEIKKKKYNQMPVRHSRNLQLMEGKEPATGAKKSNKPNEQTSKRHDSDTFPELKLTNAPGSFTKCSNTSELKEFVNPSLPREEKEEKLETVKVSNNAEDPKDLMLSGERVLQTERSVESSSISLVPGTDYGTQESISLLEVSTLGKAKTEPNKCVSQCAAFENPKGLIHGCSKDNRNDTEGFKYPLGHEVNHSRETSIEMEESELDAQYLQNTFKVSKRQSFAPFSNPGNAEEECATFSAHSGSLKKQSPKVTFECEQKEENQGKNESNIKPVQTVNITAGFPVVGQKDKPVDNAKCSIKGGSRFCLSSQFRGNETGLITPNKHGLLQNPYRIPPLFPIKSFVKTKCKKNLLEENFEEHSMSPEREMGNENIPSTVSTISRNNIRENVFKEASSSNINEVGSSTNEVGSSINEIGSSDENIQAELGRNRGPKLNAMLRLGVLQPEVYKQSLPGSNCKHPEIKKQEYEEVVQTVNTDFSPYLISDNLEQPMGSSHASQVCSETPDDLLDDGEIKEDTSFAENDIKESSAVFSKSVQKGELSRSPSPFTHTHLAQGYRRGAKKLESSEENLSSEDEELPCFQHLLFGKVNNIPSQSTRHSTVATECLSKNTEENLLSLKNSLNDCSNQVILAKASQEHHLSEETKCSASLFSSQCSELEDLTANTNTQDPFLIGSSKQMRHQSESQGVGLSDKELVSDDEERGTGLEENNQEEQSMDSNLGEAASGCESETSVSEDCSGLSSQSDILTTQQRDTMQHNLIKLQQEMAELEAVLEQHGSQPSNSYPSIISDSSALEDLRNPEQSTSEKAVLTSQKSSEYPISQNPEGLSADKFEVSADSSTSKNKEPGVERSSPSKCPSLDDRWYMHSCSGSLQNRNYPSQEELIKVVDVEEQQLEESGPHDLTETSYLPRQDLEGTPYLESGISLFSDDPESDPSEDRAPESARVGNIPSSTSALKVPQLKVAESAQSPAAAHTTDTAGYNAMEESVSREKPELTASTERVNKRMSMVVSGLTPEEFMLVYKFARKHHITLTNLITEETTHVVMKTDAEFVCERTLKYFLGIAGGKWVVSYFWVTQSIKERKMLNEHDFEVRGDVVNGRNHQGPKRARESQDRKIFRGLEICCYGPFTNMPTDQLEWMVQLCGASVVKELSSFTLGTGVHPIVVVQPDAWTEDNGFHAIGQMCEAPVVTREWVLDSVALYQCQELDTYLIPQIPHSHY
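Fluorescence polarization: His-tagged BRCT (~35 kDa BRCA1 C-terminus, 250 nM) bound to 100 nM fluorescein-labeled phosphorylated 10-aa BACH1 peptide, pH 7.3 phosphate buffer with DTT and Tween 20. Compounds incubated 12 min at room temperature; inhibition read as lowered polarization.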
TSHR agonist: TSH receptor (human) agonism; HEK293-CNG-TSHR cells (CNG channel as cAMP sensor), membrane potential dye, cAMP; P16473; Potency, µM (highest dose often 57.1 µM), hits mostly activators; 0.48% of 73,000 active; AID 926; active = well fitted activation curve with a large enough effect in the main read-out, with a control signal flat, not every such curve was filed as active; inconclusive = small, poorly fitted or top-dose-only effect, or a change in a side signal; inactive = no such curve, though single readings can be large or run the other way; reference of the percent scale not stated here;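 also: the control signal comes from parental cells without the receptor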
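cAMP rise detected as CNG-channel membrane depolarization by fluorescent dye (emission 590 nm), 30 min after compound, following 60 min dye loading containing 100 uM RO 20-1724 at room temperature. Cells: TSHR/CNG HEK 293, with parental CNG HEK 293 as control.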
TsaE inh: YjeE (TsaE) inhibition, E. coli. P0AF67. purified YjeE enzyme, qHTS inhibition assay. Potency, µM. 0.05% of 71,000 active
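Fluorescence polarization of a BODIPY Texas Red–ADP probe (2 uM) bound to purified YjeE (10 uM) was read after 15 min room-temperature incubation with compounds. Loss of polarization marks inhibitors; ADP serves as titrated control.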
Pol III holo inh: blocks replication by bacterial DNA polymerase III holoenzyme; reconstituted DNA polymerase III holoenzyme replication, biochemical; Potency, µM (series often up to 57.1 µM); 0.25% of 71,000 active; AID 603
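Reconstituted *E. coli* holoenzyme (0.35 nM Pol III, 1 nM beta, 154 nM SSB, 2 nM primase) was preincubated with compound for 15 min at RT. Synthesis on 1.4 nM ssM13Gori ran 35 min, then was stopped with PicoGreen/EDTA and read as dsDNA fluorescence.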
BRCT PPI red: inhibitors of human BRCA1 BRCT-phosphoprotein interaction (red fluorophore); 0.03% of 75,000 active; BRCT-phosphopeptide binding, red fluorescence polarization; Potency, µM (doses to about 76.9 µM), hits mostly inhibitors
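Fluorescence polarization: 100 nM His-tagged BRCA1 BRCT with 100 nM TAMRA-labelled phospho-BACH1 decapeptide, phosphate buffer pH 7.3 with 150 mM NaCl, DTT, 0.01% Tween 20; 12 min RT. Binding inhibition seen as FP decrease.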
HEK293 cAMP cnt: raises cAMP in parental HEK293 cells lacking TSH receptor; shares compounds with TSHR agonist; parental HEK293 CNG biosensor, cAMP membrane potential fluorescence; activity change, negative = inhibition, % at 32.9 µM; 150 tested, under 10 active
Numbers stand for hits; – = inactive; ? = inconclusive; · = no result shown; [ ] = dose if it differs, or a comment. The list is not random: actives were taken first. Their share in the collection is about 3.2%. Unless noted, calls follow the shape of the dose curve; as a rule, active = well fitted curve in the direction sought with a large enough effect; inconclusive = small, poorly fitted or top-dose-only effect, or another doubt; inactive = no such curve, though single readings can be large; an effect the other way counts as inactive or inconclusive.

SMILES	HEK293 cAMP ctrl	BRCT inh green	TSHR agonist	TsaE inh	Pol III holo inh	BRCT PPI red	HEK293 cAMP cnt
O=C(c1csnn1)N1CCC2(CCCN(c3ncccn3)C2)CC1	?	–	?	–	–	–	·
COc1ccccc1NC(=O)Nc1nc(-c2cccnc2)nc2ccccc12	–	–	–	–	–	–	·
CC(C)CC(=O)Nc1cccc(-c2cn3ccsc3n2)c1	–	–	16µM	–	–	–	–
Cc1ccc(-n2nc(-c3ccc(N)cc3)cc2N)cc1	–	–	–	–	–	–	–
CC1CCN(S(=O)(=O)c2cccc(C(=O)Nc3ccccn3)c2)CC1	–	–	25µM	–	–	–	–
CCOC(=O)C1=C(c2ccccc2)NC(=O)NC1c1ccc(OCC#N)c(OC)c1 (configuration not stated)	–	–	–	–	–	–	·
Cc1ccc(C)c(N(C(=O)Cn2nnc(-c3cccs3)n2)C(C(=O)NC2CC2)c2ccc(C)o2)c1 (configuration not stated)	–	–	7.9µM	–	–	–	?
Cc1nc2ccc(Br)cn2c(=O)c1Cl	–	–	–	–	–	–	–
COc1cc(C2Nc3cccc4cccc(c34)N2)ccc1OC(C)=O	1.26µM	–	?	–	–	–	·
COc1ccccc1NC(=O)c1c(NC(=O)c2ccco2)sc2c1CCC2	–	–	–	–	–	–	·
C=C(C)Cn1c(-c2ccccc2)nc2ccccc21	–[11.4 µM]	–	3.2µM	–	–[11.4 µM]	–	?
CCCn1nnc(NC(=O)c2ccc(Cl)cc2Cl)n1	–	–	–	–	–	–	·
Nc1nc(Cl)nc2c1ncn2[C@@H]1O[C@@H](COP(=O)(O)OP(=O)(O)OP(=O)(O)O)[C@@H](O)[C@H]1O	–	–	·	–	–	–	·
O=c1c2ccccc2ncn1-c1ccc2c(c1)OCCO2	–	–	–	·	·	–	–
CCOC(=O)Cn1c(-c2nonc2NC(=O)c2ccccc2F)nc2ccccc21	–	–	–	–	–	–	·
COCC(C)n1c(C)cc(C(=O)COC(=O)c2c(C)nn(-c3ccccc3)c2C)c1C (configuration not stated)	?	–	?	–	–	–	·
CCC[C@@H]1C[C@@]1(CCC)C(NC(=O)OCc1ccccc1)c1ccc(-c2ccccc2)cc1 (some centres not stated)	–	–	–	–	–	–	·
CC1(C)c2ccccc2N2CCC(=O)NC21/C=C/c1ccco1 (configuration not stated)	–	–	3.2µM	–	–	–	–
CC(c1ccco1)N(C(=O)COc1ccc(Cl)cc1Cl)c1ccccn1 (configuration not stated)	25.1µM	–	?	–	–	–	·
Clc1ccccc1-c1cc(NCc2ccccc2)ncn1	?	–	?	–	–	–	·
CCOC(=O)c1c(N)n(CCOC(=O)c2cccs2)c2nc3ccccc3nc12	–	–	–	–	–	–	–
CN1C(=O)C2C=CC1C1C(=O)N(c3ccccc3)C(=O)C21 (configuration not stated)	–	–	–	–	–	–	–
CCc1ccc(-c2nc(CN3CCC(C(=O)N4CCN(c5ccccc5)CC4)CC3)c(C)o2)cc1	–	–	–	–	–	–	–
CCCC(=O)C1=C(SCC)CC(C)(C)C(C(=O)OC)C1=O (configuration not stated)	?	–	?	–	–	–	–
COc1ccc(C(=O)N2CCC3(CCCN(CC(C)C)C3)CC2)cc1	–	–	–	–	–	–	·
SMILES	HEK293 cAMP ctrl	BRCT inh green	TSHR agonist	TsaE inh	Pol III holo inh	BRCT PPI red	HEK293 cAMP cnt
CC1(C)c2ccccc2N2CC(=O)NC21/C=C/c1ccco1 (configuration not stated)	–	–	2.5µM	–	–	–	–
O=S(=O)(c1ccccc1)c1nc(-c2ccco2)oc1NCc1ccco1	–	–	–	–	–	–	·
CCC(C)(C)n1nnnc1CN(Cc1ccco1)Cc1cc2cc3c(cc2[nH]c1=O)OCO3	–	–	25µM	–	–	–	–
CCN(c1ccccc1)S(=O)(=O)c1ccc(Oc2ccc(-n3ccnc3)cc2)nc1	–	–	25µM	–	–	–	–
Cc1nc(Nc2ccncc2)c2oc3ccccc3c2n1	–	–	–	–	–	–	·
COC(=O)[C@@]1(Cc2ccc(OC)cc2)[C@@H]2[C@@H](CC(=O)[C@H]2CC(=O)C(=O)N2CCCC2)CN1C(=O)c1ccccc1	–	–	·	–	–	–	·
CCC1=C2CC[C@H]3C(=O)N(c4ccccc4)C(=O)[C@H]3[C@H]2[C@@]2(Cc3ccccc3)C(=NCCc3c[nH]c4ccccc34)OC(=O)N2C1=O	·	–	·	·	·	–	·
O=C(Nc1ccc2c(c1)OCO2)C1CC(c2ccccc2Cl)=NO1 (configuration not stated)	–	–	–	–	–	–	·
C[C@H]1[C@H](O)[C@@H](C)C=CC=CC=CC=CC=CC=CC=C[C@H](O[C@@H]2O[C@@H](C)[C@H](O)[C@@H](N)[C@@H]2O)C[C@@H]2O[C@](O)(C[C@@H](O)C[C@@H](O)[C@@H](O)CC[C@@H](O)C[C@@H](O)CC(=O)O[C@H]1C)C[C@H](O)[C@H]2C(=O)O	–[11.4 µM]	–[15.4 µM]	–[11.4 µM]	–	–[11.4 µM]	–[15.4 µM]	·
COC(=O)c1cc(CSc2nnc(-c3ccccc3)c(-c3ccccc3)n2)oc1C	–	–	–	–	–	–	·
O=C1N(c2ccccc2)C2CS(=O)(=O)CC2N1c1ccc(Cl)c(Cl)c1 (configuration not stated)	–	–	–	·	·	–	–
C=C[C@@]1(C)CC(=O)[C@@]2(O)[C@@]3(C)[C@@H](O)CCC(C)(C)[C@@H]3[C@H](OC(=O)CCN(C)C)[C@H](OC(C)=O)[C@@]2(C)O1	0.13µM	–	?	–	–	–	·
COc1ccc(S(=O)(=O)NCCC(=O)NCc2ccc(F)cc2)cc1	–	–	·	–	–	–	–
FC(F)(F)c1cccc(N2CCN(c3nnnn3-c3ccccc3)CC2)c1	32µM	–	?	–	–	–	·
O=C(Nc1sc2c(c1C(=O)NC1CCCCC1)CCC2)c1ccco1	–	–	15.8µM	–	–	–	·
COc1cccc(C(c2nnnn2Cc2ccccc2)N2CCN(C(=O)c3ccco3)CC2)c1OC (configuration not stated)	–	–	25µM	–	–	–	–
CCOC(=O)C1=C(N)Oc2ccc(Br)cc2[C@@H]1[C@@H](C#N)C(=O)OCC	–	–	–	–	–	–	·
C/C=C/OC(=O)NC(c1ccccc1)[C@@]1(C(=O)OC)CCCC1=O (some centres not stated)	–[11.4 µM]	–[15.4 µM]	–[11.4 µM]	·	·	–[15.4 µM]	·
COc1ccc(-c2nn3c(-c4ccccc4)nnc3s2)cc1	?	–	?	–	–	–	·
Cc1ccc(-c2nnn(CC(=O)Nc3cccc4cccnc34)n2)o1	25µM	–	?	–	–	–	·
COc1cccc(CN2C(=O)CN(C3CCCCC3)C(=O)C2c2ccc(F)cc2)c1 (configuration not stated)	–	–	13µM	–	–	–	–

Assay outcomes as filed in PubChem.
